Experimental data from the supplement of paper PMC11417369.
± gives the standard deviation of the averaged measurements. Over roughly 25,000 sequences, “ln(normalized median fluorescence intensity)” has its median near 7.9; the highest 2% begin near 11. What follows is part of a selection rich in the highest values, with near analogues and random picks from the rest.

system: PfAP2-I AP2 domain 3 (GST-tagged); assay: gcPBM binding intensity (ln(normalized median fluorescence intensity)); higher = stronger DNA binding
How it was run: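 Binding intensity is the highest Masliner-normalised natural-log median intensity over replicate spots in either probe orientation. To obtain it, GST-tagged P. falciparum DNA-binding domains made in E. coli were incubated for 1 h on an Agilent 4 × 180k array of primer-extended double-stranded 36-bp intergenic genomic probes plus negative controls. Detection used Alexa488 anti-GST antibody with scanning at 488 nm.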

Sequence | gcPBM binding intensity (ln)
ATGTTATTAATAATTGCACACATTTTTTTTTTTTTT [CACACA_site3920] | 9.12 ± 0.23
ACTAGACAAAATATAATGCACACTATTATTTTTATT [CACACA_site2726] | 10.9 ± 0.65
TTTATTCCAGTATTCACACACGAATAACCACATAAC [CACACA_site5104] | 7.93 ± 0.42
TAATTATTCTATTAAGTGCATATATTTTTAAAAAGA | 9.89 ± 0.3
ATATATTATATTATATGTACTTAAAAAAGTGCAAAG [XGTACX_site318] | 8.485 ± 0.035
TATGATTAATTACCACAATTGACAAAAAAAAAAAAA [CACACA_negctrl_site336] | 8.13 ± 0.87
ATCCTTTATAAATAAGTGCATATAAAAAATAATATT [GTGCAC_site9759] | 10.1 ± 0.3
GATGTTTCTATTTTAGTGCATTTTAAATAAATAAAT | 10.4 ± 0.12
GAATAAATTAAAAACGCATGTATCATTACTACATAA [TGCATGCA_site111] | 7.36 ± 0.48
TTTATTTTCATATGAACACACATATAAATATTATAA [CACACA_site7172] | 7.87 ± 0.41
TTGTATTCATATGGTTGTACATATTAAAAGTTCTAA [XGTACX_site7255] | 7.73 ± 0.31
GTGTTAAATTTTTGAACATGCAAGTTTTATTATTGA [TGCATGCA_site478] | 7.58 ± 0.56
CATATATATTTTATATGTACATATATATTTTATATA [XGTACX_site8665] | 7.59 ± 0.15
TTTAGTGAGTTTGTTGTGCACTGAAAAAATTACAAT | 11.1 ± 0.18
TATAATTTAAAATACACACACATATATATAATATAT [CACACA_site2000] | 7.71 ± 0.47
ACATAAATATAAACGTGTACATATATAAATATATAT [XGTACX_site7293] | 8.06 ± 0.26
ATATTTTATTATATAGGTACACATAATTTCATGTAA [XGTACX_site415] | 7.83 ± 0.52
TTTTGTTTCTATATAAGATGGAAATATAAACTTGTA [CACACA_negctrl_site82] | 7.64 ± 0.47
AATTGAAAAATCAGCACACACACAAATACATACATA [CACACA_site3232] | 8.09 ± 0.4
TATATAGAAAACAAGGCATGCAAATAACAAATTGTG [TGCATGCA_site473] | 8.32 ± 0.91
AATTTTTTTCTCCAAGTGCATTAGAACATTAACGTA [GTGCAC_site9413] | 10.9 ± 0.53
ATTTCCTTTTGTTTCAGTACATAATTTTTTTTTTTT [XGTACX_site4842] | 7.88 ± 0.62
TCTTTTACAAAAGCTATAACATTCACCACATTATAA [GTGCAC_negctrl_site133] | 7.68 ± 0.65

Sequence | gcPBM binding intensity (ln)
ATGAGTGCACAAATATATATATATATATATATATAT [CACACA_negctrl_site404] | 11 ± 0.56
AAAAAATATACATATACACACATATGTATATATAAT [CACACA_site8676] | 7.57 ± 0.31
AATATAATATATTGCACACAAAAAGTGAATTATTCT [CACACA_site1684] | 10.2 ± 0.4
TTTTTTTTTTTTTGTACATGCAAATATTATGAACAC [TGCATGCA_site571] | 8.28 ± 0.53
GTTCCAGGCATTCGTGCGCACAAATAGAAACAATTA [GTGCAC_site9824] | 11.15 ± 0.035
TTTTAAATACTTTATTGTACATTATATATATATATA [XGTACX_site7021] | 8.88 ± 0.042
TGAATAAATAAACACACACACATATATATATCTGTA [CACACA_site4184] | 7.59 ± 0.4
TGTGCACATAATTAGTGTACATTTTTTATTTAGACA [XGTACX_site317] | 10.3 ± 0.88
CATAATATTAAATCAGTGCAAATATACAGAATAAAT [GTGCAC_site9786] | 10.1 ± 0.17
ATACAATTTATTTTAACACACGAATGAATTGATTAT [CACACA_site4160] | 7.76 ± 0.63
GGTTATATATTTTTTGCACACCAAAAAAGAGAATAT [CACACA_site2731] | 9.56 ± 0.14
GAAAATATAAAAAAAAGTACATTTTCTCTAAATATA [XGTACX_site2441] | 7.57 ± 0.35
TGTGTATATAAATAATGTACATATATATTTTTTTAT [XGTACX_site7341] | 7.79 ± 0.22
AAAATTATAATAATATGTACTTAAAAAATTTATATA [XGTACX_site632] | 7.54 ± 0.2
ATATATTTTTATATAGTGCAAGTAATAAAAAGGAAT | 10.04 ± 0.099
TATGTTTGTGTATATATTTATTTTTATGTAATTATA [GTGCAC_negctrl_site219] | 7.75 ± 0.45
CGTATATCACCAACTAGTACATATAAATAAATAAAT [XGTACX_site8837] | 7.92 ± 0.5
AATAAATACTAAATGGTGCAAAATTTTTTAACACTG | 10.8 ± 0.42
GCAAGGTCCACACTGGTGCATTAAAAATAAAATATA [GTGCAC_site9956] | 11.6 ± 0.41
ATATTATAATTGAAGGTGCAAAATGTAATATAGATA [GTGCAC_site9661] | 10.9 ± 0.49
AATAATATTTATTTTTGTACATATGTGCATTATAAA [XGTACX_site3682] | 11 ± 0.98
AAAAACAAAATTTGGAGTACAGTTATAATATTATTA [XGTACX_site5245] | 8 ± 0.24
CTTATATTAATTATTACACACATATTTATAAATGCA [CACACA_site6501] | 8.07 ± 0.47
